We go through 9 compounds from PubChem BioAssay (Tox21).

Values joined by “and” are separate entries in the source; they are usually repeats but may differ in a detail not shown here. Equal entries are not always repeated. A number with no mark means an inactive call. Inconclusive results are not listed. Active and inactive are the calls of the source. Unless noted, calls come from the whole dose curve; as a rule, active = well fitted curve in the direction sought with a large enough effect in the repeat runs; inconclusive = weak or mixed curves; inactive = no such curve, though single readings can be large; an effect the other way counts as inactive or inconclusive.

Assay [1] is described as follows: Caspase-3/7 induction in HepG2 cells by small molecules, qHTS assay (AID 1346978). Note: nearly all actives have a fitted effect of over 15% in size. The method, boiled down: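 Wild-type HepG2 cells (2,000/well) were settled 5 h at 37 C, 5% CO2, then exposed to compounds in DMSO for 17 h. Caspase-3/7 activity was read by luminescence 30 min after adding Caspase-Glo 3/7 reagent at room temperature.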
Assay [2] in a line: Caspase-3/7 induction in CHO-K1 cells by small molecules, qHTS assay (AID 1346980). Note: nearly all actives have a fitted effect of over 15% in size. The method, boiled down:
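Wild-type cells were seeded at 1,500 per well and settled 5 hr at 37 C, 5% CO2, then exposed to DMSO-dissolved compounds for 17 hr. Caspase-Glo 3/7 reagent was added, and luminescence was read after 30min at room temperature.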

Assay [3] can be described thus: Caspase-3/7 induction in HepG2 cells by small molecules, qHTS cell viability counter screen (AID 1346981). Note: series mostly up to about 92 µM; nearly all actives have a fitted effect of over 30% in size. An outline of the steps: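 In this quantitative HTS counter screen, compounds delivered in DMSO were left on unmodified HepG2 cells for 16 hr at 37 C. Viability was then determined fluorometrically with CellTiter-Fluor, in parallel with caspase-3/7 induction in the same wells.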
(In qHTS, concentration-response curves come from the screen itself.)

Assay [4] has as its target Nuclear receptor subfamily 1 group I member 2 (Homo sapiens) (UniProt O75469). The assay is described as follows: Human pregnane X receptor (PXR) small molecule agonists, qHTS assay (AID 1346982). Note: nearly all actives have a fitted effect of over 35% in size. Note: potency is the fitted concentration of half-maximal effect. An outline of the steps:
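Reporter HepG2 cells expressing PXR-Luc are cultured in charcoal-stripped FBS (5%), treated with compounds for 24 hr at 37 C, and assayed by ONE-Glo luminescence after 30 min at room temperature.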

Assay [5] concerns the target Acetylcholinesterase (Homo sapiens) (UniProt P22303). In words: Acetylcholinesterase (AChE) small molecule antagonists: colormetric cell-based qHTS assay (AID 1347395; calls by dose curve; note: nearly all actives have a fitted effect of over 30% in size; note: potency is the fitted concentration of half-maximal effect). An outline of the steps: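 AChE inhibition read colorimetrically via DTNB–thiocholine in SH-SY5Y cells. Compound 30 min, substrate 90 min, both 37 C.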
For assay [6] the target is unchanged. In words: Acetylcholinesterase (AChE) small molecule antagonists: enzyme-based qHTS assay (AID 1347397; calls by dose curve; note: nearly all actives have a fitted effect of over 55% in size; note: potency is the fitted concentration of half-maximal effect). To be noted: Potency: AChE enzyme activity inhibition. An outline of the steps: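 Compound or DMSO vehicle was pin-transferred onto recombinant human AChE (50 mU/mL as dispensed) and left 30 min at room temperature. Acetylthiocholine with DTNB then started the reaction, read colorimetrically 10 min later.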

For assay [7] the target is unchanged. The assay is described as follows: Acetylcholinesterase (AChE) small molecule antagonists: fluorescence cell-based qHTS assay (AID 1347398; calls by dose curve; note: nearly all actives have a fitted effect of over 50% in size; note: potency is the fitted concentration of half-maximal effect). To be noted: Potency: AChE activity. The method, boiled down:
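Using neuroblastoma SH-SY5Y cells as the enzyme source, test chemicals are preincubated 30 min at 37 C; AChE-driven acetylthiocholine cleavage is then quantified by thiocholine-dependent Thiolite Green fluorescence after 40 min at room temperature.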

The target is the same in assay [8]. The assay is described as follows: Acetylcholinesterase (AChE) small molecule antagonists: enzyme-based qHTS assay with human liver microsomes (AID 1347399; calls by dose curve; note: nearly all actives have a fitted effect of over 60% in size; note: potency is the fitted concentration of half-maximal effect). The following applies: Potency: qHTS inhibition. The method, boiled down:
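Recombinant human AChE (50 mU/mL in the enzyme mix) and human liver microsomes (0.25 mg/mL final) were preincubated with compound and NADPH (0.25 mg/mL final) for 30 min at 37 C. Acetylthiocholine/DTNB was then added; thiocholine was read colorimetrically after 10 min at room temperature.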

Assay [9] addresses Cytochrome P450 2D6 (Homo sapiens) (UniProt P10635). In words: Cytochrome P450 Family 2 Subfamily D Member 6 (CYP2D6) small molecule antagonists: luciferase reporter qHTS assay (AID 1671196). Note: series mostly up to about 120 µM; nearly all actives have a fitted effect of over 50% in size. The method, boiled down: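 Test chemicals meet CYP2D6 plus proluciferin substrate (10 min, RT); NADPH regenerating solution then drives turnover for 1 h. Detection reagent halts the reaction; luminescence measured after 20 min.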
In general terms: In a reporter assay the amount or activity of a reporter protein is the signal.

In assay [10] the target is Cytochrome P450 2C19 (Homo sapiens) (UniProt P33261). The assay is described as follows: Cytochrome P450 Family 2 Subfamily C Member 19 (CYP2C19) small molecule antagonists: luciferase reporter qHTS assay (AID 1671197). For activity change, negative = inhibition: series mostly up to about 120 µM. Note: nearly all actives have a fitted effect of over 65% in size. Note: potency is the fitted concentration of half-maximal effect. An outline of the steps:
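P450-Glo CYP2C19 system: enzyme-substrate mix with compound 10 min at room temperature, then NADPH regeneration solution, 1 h at 37C. Proluciferin-to-luciferin conversion detected by luminescence after 20 min with detection reagent; ketoconazole as positive control.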

Assay [11] concerns the target Voltage-gated inwardly rectifying potassium channel KCNH2 (Homo sapiens) (UniProt Q12809). The assay is described as follows: Human Ether-a-go-go-Related Gene (hERG) channel small molecule antagonists: fluorescence cell-based qHTS assay (AID 1671200).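 For activity change, negative = inhibition: hERG-expressing U2OS cells given a thallium stimulus after FluxOR II dye loading; series mostly up to about 77 µM.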 Note: nearly all actives have a fitted effect of over 50% in size. Note: potency is the fitted concentration of half-maximal effect. An outline of the steps: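 Kinetic two-minute fluorescence traces, sampled at 1 s, were collected following thallium stimulus of U2OS cells (1000 per well) that had been cultured overnight at 37 C and loaded with FluxOR II.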
(The hERG channel carries a current that helps repolarise heart muscle cells.)

Assay [12] concerns the target Cytochrome P450 3A4 (Homo sapiens) (UniProt P08684). In words: Cytochrome P450 Family 3 Subfamily A Member 4 (CYP3A4) small molecule antagonists: luciferase reporter qHTS assay (AID 1671201). For activity change, negative = inhibition: series mostly up to about 120 µM. Note: nearly all actives have a fitted effect of over 50% in size. Note: potency is the fitted concentration of half-maximal effect. The method, boiled down:
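Proluciferin-to-luciferin conversion by CYP3A4, NADPH-regenerated, 1 h RT; luminescence read as RLU. Ketoconazole as control.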

In assay [13] the target is Cytochrome P450 1A2 (Homo sapiens) (UniProt P05177). In words: Cytochrome P450 Family 1 Subfamily A Member 2 (CYP1A2) small molecule antagonists: luciferase reporter qHTS assay (AID 1671199). For activity change, negative = inhibition: series mostly up to about 120 µM. Note: nearly all actives have a fitted effect of over 50% in size. Note: potency is the fitted concentration of half-maximal effect. The method, boiled down:
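Steps: enzyme-substrate mix dispensed; test compounds and furafylline control pinned in; 10 min room temperature; NADPH regeneration solution added, 1 h; reaction stopped with luciferin detection reagent; luminescence read after 20 min.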

The target of assay [14] is Cytochrome P450 2C9 (Homo sapiens) (UniProt P11712). The assay is described as follows: Cytochrome P450 Family 2 Subfamily C Member 9 (CYP2C9) small molecule antagonists: luciferase reporter qHTS assay (AID 1671198). For activity change, negative = inhibition: series mostly up to about 120 µM. Note: nearly all actives have a fitted effect of over 50% in size. Note: potency is the fitted concentration of half-maximal effect. The method, boiled down:
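CYP2C9 activity was measured with a P450-Glo proluciferin substrate. Enzyme–substrate mix was held with compound for 10 min at room temperature, then NADPH regeneration solution was added for 1 h at 37C. Luciferin product was read as luminescence.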
% is set by controls: 0 for no effect and ±100 for the full control effect.

Sequence of Cytochrome P450 3A4 (Homo sapiens) (P08684 whole entry, looked up): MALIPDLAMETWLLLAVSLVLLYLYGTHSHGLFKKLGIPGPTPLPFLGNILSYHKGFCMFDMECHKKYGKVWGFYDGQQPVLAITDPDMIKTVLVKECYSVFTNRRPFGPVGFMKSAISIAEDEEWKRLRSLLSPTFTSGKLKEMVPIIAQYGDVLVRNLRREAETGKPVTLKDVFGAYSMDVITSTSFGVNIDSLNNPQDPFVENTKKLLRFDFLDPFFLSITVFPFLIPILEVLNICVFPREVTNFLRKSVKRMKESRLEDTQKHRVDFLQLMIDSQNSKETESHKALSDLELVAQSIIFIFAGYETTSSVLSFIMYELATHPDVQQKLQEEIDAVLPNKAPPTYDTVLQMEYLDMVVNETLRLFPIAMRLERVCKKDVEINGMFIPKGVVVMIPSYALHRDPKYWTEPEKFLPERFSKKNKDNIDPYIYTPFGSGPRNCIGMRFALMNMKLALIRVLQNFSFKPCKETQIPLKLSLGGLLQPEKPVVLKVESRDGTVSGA
Sequence of Voltage-gated inwardly rectifying potassium channel KCNH2 (Homo sapiens) (Q12809 whole entry, looked up): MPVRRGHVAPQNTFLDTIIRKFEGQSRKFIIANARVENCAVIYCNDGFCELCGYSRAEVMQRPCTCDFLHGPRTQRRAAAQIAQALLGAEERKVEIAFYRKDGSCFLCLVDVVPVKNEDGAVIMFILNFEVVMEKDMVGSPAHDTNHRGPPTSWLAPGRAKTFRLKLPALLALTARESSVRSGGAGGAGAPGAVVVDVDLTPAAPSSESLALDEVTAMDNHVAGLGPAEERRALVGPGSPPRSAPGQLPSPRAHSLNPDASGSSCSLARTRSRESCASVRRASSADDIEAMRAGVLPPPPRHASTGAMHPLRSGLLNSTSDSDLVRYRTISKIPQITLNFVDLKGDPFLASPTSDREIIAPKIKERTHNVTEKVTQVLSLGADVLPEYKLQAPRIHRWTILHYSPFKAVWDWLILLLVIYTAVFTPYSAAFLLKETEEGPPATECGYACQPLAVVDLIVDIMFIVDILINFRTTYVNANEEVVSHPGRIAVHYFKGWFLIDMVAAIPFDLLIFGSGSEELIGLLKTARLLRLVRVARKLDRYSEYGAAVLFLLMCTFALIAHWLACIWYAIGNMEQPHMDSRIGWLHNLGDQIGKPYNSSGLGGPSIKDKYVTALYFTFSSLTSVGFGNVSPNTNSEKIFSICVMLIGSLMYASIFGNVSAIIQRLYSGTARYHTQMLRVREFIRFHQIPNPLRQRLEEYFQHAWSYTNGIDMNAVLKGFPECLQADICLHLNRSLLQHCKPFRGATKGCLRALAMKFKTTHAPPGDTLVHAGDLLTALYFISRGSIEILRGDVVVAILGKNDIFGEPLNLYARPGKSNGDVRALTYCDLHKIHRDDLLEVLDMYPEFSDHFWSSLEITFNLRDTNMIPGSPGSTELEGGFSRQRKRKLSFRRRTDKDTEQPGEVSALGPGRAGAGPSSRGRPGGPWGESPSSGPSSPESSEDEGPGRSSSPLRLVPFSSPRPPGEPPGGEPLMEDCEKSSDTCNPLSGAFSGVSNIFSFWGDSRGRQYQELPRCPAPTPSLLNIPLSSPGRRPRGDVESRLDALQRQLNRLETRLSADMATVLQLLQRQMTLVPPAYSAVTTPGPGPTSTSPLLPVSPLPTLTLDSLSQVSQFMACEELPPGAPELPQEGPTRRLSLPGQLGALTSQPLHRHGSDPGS
Sequence of Cytochrome P450 2C9 (Homo sapiens) (P11712 whole entry, looked up): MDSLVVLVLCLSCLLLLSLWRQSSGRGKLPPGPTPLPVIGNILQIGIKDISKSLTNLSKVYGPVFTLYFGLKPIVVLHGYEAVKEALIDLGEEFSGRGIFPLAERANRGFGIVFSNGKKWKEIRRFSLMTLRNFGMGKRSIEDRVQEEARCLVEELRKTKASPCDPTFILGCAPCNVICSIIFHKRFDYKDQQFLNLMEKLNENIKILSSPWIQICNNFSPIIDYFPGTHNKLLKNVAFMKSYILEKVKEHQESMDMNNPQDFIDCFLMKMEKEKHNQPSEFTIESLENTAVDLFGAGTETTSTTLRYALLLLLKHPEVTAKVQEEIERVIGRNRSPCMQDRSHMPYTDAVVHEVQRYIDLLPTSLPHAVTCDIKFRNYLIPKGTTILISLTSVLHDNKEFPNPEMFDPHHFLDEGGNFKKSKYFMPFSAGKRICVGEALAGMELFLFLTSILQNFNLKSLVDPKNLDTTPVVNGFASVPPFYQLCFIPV
Sequence of Cytochrome P450 2D6 (Homo sapiens) (P10635 whole entry, looked up): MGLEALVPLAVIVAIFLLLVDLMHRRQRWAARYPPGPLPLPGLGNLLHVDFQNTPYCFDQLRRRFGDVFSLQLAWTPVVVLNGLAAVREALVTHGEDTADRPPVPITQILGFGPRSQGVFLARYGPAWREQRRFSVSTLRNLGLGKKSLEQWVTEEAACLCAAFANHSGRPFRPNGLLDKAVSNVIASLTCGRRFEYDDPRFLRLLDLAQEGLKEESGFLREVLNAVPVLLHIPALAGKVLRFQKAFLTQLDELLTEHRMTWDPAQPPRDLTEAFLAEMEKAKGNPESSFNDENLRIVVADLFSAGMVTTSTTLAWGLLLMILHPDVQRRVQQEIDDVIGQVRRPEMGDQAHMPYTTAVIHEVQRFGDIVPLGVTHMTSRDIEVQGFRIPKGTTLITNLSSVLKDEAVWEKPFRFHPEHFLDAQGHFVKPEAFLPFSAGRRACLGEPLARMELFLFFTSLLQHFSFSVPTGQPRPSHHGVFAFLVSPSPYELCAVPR
Sequence of Cytochrome P450 1A2 (Homo sapiens) (P05177 whole entry, looked up): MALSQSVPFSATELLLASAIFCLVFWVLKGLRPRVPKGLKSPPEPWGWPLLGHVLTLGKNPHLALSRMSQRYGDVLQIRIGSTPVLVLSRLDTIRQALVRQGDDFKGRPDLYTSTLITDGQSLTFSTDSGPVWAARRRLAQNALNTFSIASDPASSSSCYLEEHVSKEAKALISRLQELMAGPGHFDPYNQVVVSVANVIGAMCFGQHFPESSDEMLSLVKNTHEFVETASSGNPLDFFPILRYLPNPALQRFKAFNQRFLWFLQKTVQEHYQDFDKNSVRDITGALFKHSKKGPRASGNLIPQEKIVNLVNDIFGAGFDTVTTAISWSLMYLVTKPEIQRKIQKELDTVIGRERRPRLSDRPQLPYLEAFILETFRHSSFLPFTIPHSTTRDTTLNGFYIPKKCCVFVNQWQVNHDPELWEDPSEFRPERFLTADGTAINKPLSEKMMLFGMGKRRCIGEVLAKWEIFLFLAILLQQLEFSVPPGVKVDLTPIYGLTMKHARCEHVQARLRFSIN
Sequence of Cytochrome P450 2C19 (Homo sapiens) (P33261 whole entry, looked up): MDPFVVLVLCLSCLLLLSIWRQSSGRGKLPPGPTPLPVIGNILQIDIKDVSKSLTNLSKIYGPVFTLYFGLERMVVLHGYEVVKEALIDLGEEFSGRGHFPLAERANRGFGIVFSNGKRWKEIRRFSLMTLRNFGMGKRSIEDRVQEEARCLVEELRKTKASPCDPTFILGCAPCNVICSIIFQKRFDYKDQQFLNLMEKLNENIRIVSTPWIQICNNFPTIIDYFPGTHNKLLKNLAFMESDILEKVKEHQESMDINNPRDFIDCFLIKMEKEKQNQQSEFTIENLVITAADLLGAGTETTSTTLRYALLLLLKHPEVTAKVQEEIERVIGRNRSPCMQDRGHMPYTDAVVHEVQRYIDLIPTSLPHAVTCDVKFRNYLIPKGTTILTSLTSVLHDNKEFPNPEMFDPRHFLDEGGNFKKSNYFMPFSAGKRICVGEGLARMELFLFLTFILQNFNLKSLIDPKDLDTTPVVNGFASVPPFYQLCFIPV
Sequence of Nuclear receptor subfamily 1 group I member 2 (Homo sapiens) (O75469 whole entry, looked up): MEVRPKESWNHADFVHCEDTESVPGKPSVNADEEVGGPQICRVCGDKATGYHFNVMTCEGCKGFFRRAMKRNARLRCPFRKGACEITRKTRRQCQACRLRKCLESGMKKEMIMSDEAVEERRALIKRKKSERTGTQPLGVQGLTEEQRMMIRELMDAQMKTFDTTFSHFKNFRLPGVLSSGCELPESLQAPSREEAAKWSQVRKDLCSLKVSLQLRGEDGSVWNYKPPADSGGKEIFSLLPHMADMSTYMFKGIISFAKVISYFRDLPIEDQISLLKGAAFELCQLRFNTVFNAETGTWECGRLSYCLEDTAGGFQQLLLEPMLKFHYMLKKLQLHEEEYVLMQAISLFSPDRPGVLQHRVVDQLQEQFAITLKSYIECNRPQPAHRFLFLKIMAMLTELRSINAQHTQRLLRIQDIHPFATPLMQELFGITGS
Sequence of Acetylcholinesterase (Homo sapiens) (P22303 whole entry, looked up): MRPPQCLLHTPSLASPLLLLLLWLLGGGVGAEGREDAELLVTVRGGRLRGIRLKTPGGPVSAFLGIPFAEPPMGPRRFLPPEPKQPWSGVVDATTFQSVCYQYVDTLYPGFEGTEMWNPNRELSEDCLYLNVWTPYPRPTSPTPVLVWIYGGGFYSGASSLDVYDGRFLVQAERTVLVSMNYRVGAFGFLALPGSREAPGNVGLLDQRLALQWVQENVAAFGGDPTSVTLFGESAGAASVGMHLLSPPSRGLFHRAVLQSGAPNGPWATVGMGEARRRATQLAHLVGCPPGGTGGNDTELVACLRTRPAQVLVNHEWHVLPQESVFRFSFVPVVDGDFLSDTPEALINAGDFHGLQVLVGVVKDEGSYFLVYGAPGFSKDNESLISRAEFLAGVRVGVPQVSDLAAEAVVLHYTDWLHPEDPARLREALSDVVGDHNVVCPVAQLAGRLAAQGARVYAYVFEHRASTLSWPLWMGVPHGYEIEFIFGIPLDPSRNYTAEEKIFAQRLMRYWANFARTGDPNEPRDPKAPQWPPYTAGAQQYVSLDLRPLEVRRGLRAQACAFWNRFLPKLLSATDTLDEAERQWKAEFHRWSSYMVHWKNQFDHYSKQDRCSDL

As to `CO[C@@H]1[C@H](OC(=O)NC(=O)CCl)CC[C@]2(CO2)[C@H]1[C@@]1(C)O[C@@H]1CC=C(C)C`, in [1], the caspase activation was 1.54% [at 19 µM]. Also, the caspase-3/7 activation in [2] was 1.61% [at 19 µM]. For the same compound, the activity change, negative = cytotoxicity in assay [3] is -0.84% [at 19 µM]. In addition, the Potency in [4] was 10.6 µM (active); in assay [10], 21.8 µM (active); in [12] it was 7.74 µM (active). The activity, negative = inhibition in assay [5] was 2.96% [at 23.6 µM]. Also, the activity change, negative = inhibition is 0.618% [at 23.6 µM] in assay [6]; -0.397% [at 23.8 µM] in [7]; -0.551% [at 23.6 µM] in assay [8]; -6.64% [at 23.6 µM] in assay [9]; 7.85% [at 15.8 µM] in assay [11].
As for `Brc1ccc(Oc2ccccc2)cc1`, the Potency result in [1], in assay [2], in assay [3], in assay [4], in [5] and in [6] was “inactive” in each case. The Potency entry in assay [7], in assay [8], in [9], in assay [11] and in assay [12] was “inactive” throughout. Further, the Potency in assay [10] was 81.7 µM (active) and 31.7 µM (active); in assay [13], 25.2 µM (active).
Regarding `COCCOCCO`, the Potency result in assay [1], in assay [2], in [3], in assay [5], in [6] and in assay [7] was “inactive” each time. The Potency entry in assay [8] and in assay [11] was “inactive” each time. In addition, the Potency in assay [4] is 27.3 µM (active).
As to `[O-][Cl+]O`, the Potency entry in assay [1], in [2], in [3], in [4], in assay [5] and in [6] was “inactive” each time. Moreover, the Potency result in [7], in assay [8], in assay [9], in assay [10], in assay [14] and in assay [13] was “inactive” in each case. Further, the Potency entry in [11] and in assay [12] was “inactive” each time.
In the case of `CN1C[C@H](CNC(=O)OCc2ccccc2)C[C@@H]2c3cccc4c3c(cn4C)C[C@H]21`, the Potency entry in [1], in assay [2], in [3], in [4], in assay [14] and in assay [13] was “inactive” each time. Further, the Potency result in assay [12] was “inactive”. Also, the Potency is 3.47 µM (active) in [5]; 7.76 µM (active) in assay [6]; 0.871 µM (active) in assay [7]; 30.9 µM (active) in assay [8]; 3.38 µM (active) in assay [11].
Turning to `O=NN1CCNCC1`, the Potency result in assay [1], in [2], in assay [3], in assay [4], in [5] and in assay [6] was “inactive” in each case. Besides, the Potency entry in assay [7], in assay [8], in assay [11] and in assay [12] was “inactive” throughout. The Potency in assay [10] is 44.3 µM (active).
Turning to `CC(C)(C)C(O)C(Oc1ccc(Cl)cc1)n1cncn1` (stereo not given), the Potency entry in assay [1], in assay [2], in assay [3], in assay [5], in [6] and in assay [7] was “inactive” throughout. Further, the Potency result in assay [8] and in [11] was “inactive” in each case. In addition, the Potency in assay [4] was 4.33 µM (active); in assay [10] it was 0.796 µM (active); in assay [14], 33.6 µM (active).
As for `CCOC(=O)C(Cl)C(C)=O` (stereo not given), the Potency result in assay [1], in [2], in assay [3], in assay [4], in [6] and in assay [8] was “inactive” throughout. Also, the Potency result in assay [9], in assay [14], in assay [13], in [11] and in [12] was “inactive” throughout.
In the case of `COC1=CC(=O)O[C@@H](CCc2ccccc2)C1`, the Potency result in assay [1], in [2], in assay [3], in [5], in assay [7] and in [8] was “inactive” throughout. Besides, the Potency entry in [9], in [11] and in assay [12] was “inactive” in each case. The Potency in assay [4] is 63.6 µM (active); in assay [10], 5.87 µM (active); in [14], 33 µM (active).
